Compound activity as filed in PubChem.
IL-1B inflam inh: qHTS for Inhibitors of Inflammasome Signaling: IL-1-beta AlphaLISA Primary Screen. hit rate 4.7% among 360,000. activity change, % at 57.5 µM. AID 743279, 2014. THP-1 LPS/ATP IL-1B secretion, AlphaLISA, 16 h; hits give low values; in the data active means activity change below about -50%; inconclusive means mostly about -30% to -49%
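Secreted IL-1B measured by AlphaLISA bead assay after 16 h compound exposure of THP-1 cells; compounds (final up to 57.5 uM) added 1 h before LPS (250 ng/mL) and ATP (1.25 mM) stimulation; lower signal means less secretion.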
HT1080 IDH1KD tx: qHTS for induction of synthetic lethality in tumor cells producing 2HG: qHTS for the HT-1080-IDH1KD cell line; HT-1080 IDH1 knockdown viability, ATP luminescence, 48 h; Potency, µM (top dose mostly 46.1 µM), usual class: cytotoxic; hit rate 2% among 360,000; AID 686971, 2013
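In this qHTS, HT-1080 cells depleted of IDH1 are exposed for 48 h at 37 °C to compound titrations. Toxicity is scored from CellTiter-Glo luminescence, with DMSO as full viability and medium alone as none.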
TDP1 cell noCPT: qHTS for Inhibitors of human tyrosyl-DNA phosphodiesterase 1 (TDP1): qHTS in cells in absence of CPT; Potency, µM (titrated, usually from 46.2 µM), most hits filed as inhibitors; hit rate 15% among 420,000; DT40 Tdp1-/- hTDP1 cells, no CPT, ATP luminescence, 48 h; further: nearly all actives have a fitted effect of over 55% in size
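Readout: luminescence from CellTiter-Glo after 30 min in the dark at RT. Cells: DT40 Tdp1-/- with stable hTDP1, 400/well. Exposure: compounds alone, ≥48 hr, 37 °C.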
HT1080NT lethal: qHTS for induction of synthetic lethality in tumor cells producing 2HG: qHTS for the HT-1080-NT fibrosarcoma cell line. HT-1080-NT fibrosarcoma viability, CellTiter-Glo ATP luminescence, 48 h. hit rate 1.6% among 360,000. Potency, µM (doses to about 46.1 µM), actives largely listed as cytotoxic;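 further: NT is the 2HG producing partner of a matched IDH1 knockdown line; nearly all actives have a fitted effect of over 55% in size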
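750 cells/well, RPMI + 5% FBS; 2 h settle, compound pin-transfer, 48 h at 37 degrees C. CellTiter-Glo 10 min RT, luminescence. Normalized to DMSO and media-only wells.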
12-LOX inh: Primary qHTS assay for inhibitors of human arachidonate 12S-lipoxygenase (ALOX12): Round 2; AID 1671190, 2021; hit rate 1.1% among 580,000; purified 12hLO, xylenol orange hydroperoxide absorbance; Potency, µM (series often up to 108 µM), actives largely listed as inhibitors
Target sequence (P18054 whole entry, looked up): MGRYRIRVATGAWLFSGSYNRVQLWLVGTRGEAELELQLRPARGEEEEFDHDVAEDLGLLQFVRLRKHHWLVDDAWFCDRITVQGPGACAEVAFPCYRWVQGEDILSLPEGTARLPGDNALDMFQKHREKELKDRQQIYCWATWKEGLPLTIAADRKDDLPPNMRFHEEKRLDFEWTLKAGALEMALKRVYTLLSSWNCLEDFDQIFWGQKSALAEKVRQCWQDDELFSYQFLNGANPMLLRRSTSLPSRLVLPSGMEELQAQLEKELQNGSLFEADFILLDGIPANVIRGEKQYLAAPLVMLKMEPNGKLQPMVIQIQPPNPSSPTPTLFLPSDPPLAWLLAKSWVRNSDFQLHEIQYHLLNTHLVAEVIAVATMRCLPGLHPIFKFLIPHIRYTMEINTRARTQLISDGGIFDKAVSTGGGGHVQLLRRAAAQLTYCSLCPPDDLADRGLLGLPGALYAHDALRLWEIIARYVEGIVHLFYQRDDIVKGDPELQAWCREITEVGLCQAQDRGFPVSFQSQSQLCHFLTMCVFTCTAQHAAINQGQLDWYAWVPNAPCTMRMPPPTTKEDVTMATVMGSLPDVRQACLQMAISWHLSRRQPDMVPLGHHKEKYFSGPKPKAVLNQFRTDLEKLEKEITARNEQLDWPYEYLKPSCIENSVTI
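Hydroperoxide product was detected by ferrous iron/xylenol orange as the 573 to 405 nm absorbance ratio. Arachidonic acid at 40 uM (final) was turned over for 30 min at room temperature by 150 nM human 12hLO, pH 7.0 Hepes buffer, after 15 min compound preincubation.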
TDP1 cell CPT: qHTS for Inhibitors of human tyrosyl-DNA phosphodiesterase 1 (TDP1): qHTS in cells in presence of CPT; chicken DT40 Tdp1-/-;hTDP1 cells + 20 nM CPT, ATP luminescence, 48 h; Potency, µM (series often up to 46.2 µM), usual class: inhibitors; hit rate 12% among 420,000; further: nearly all actives have a fitted effect of over 55% in size
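Chicken DT40 Tdp1-/- cells complemented with human TDP1, 400 cells/well, exposed to compounds plus 20 nM camptothecin for at least 48 h at 37 C; viability read as ATP content by CellTiter-Glo luminescence.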
A number is an active result; n = inactive; u = inconclusive; x = not tested or not shown; ! = a repeat was not active; [ ] = remark or other dose. Shown is part of a subset that was picked to be rich in hits. Unless noted, the call rests on the fitted dose curve; in most records, active means well fitted curve in the direction sought with a large enough effect; inconclusive means small, poorly fitted or top-dose-only effect, or another doubt; inactive means no such curve, though single readings can be large; an effect the other way counts as inactive or inconclusive.

SMILES	IL-1B inflam inh	HT1080 IDH1KD tx	TDP1 cell noCPT	HT1080NT lethal	12-LOX inh	TDP1 cell CPT
COC(=O)C1N[C@@H]([C@@H](NC(=O)COc2ccccc2)C(=O)NCc2ccccc2)SC1(C)C (stereo not given in full)	n	n	20µM!	n	n	u
Cc1ccc(C2=Nc3ccc(Cl)cc3OC2)cc1	x	x	x	x	22µM	x
COC(=O)c1cccc(NC(=O)Cc2nc(-c3ccccc3)sc2-c2ccc(C)cc2)c1	n	n	18µM	n	n	u
Cn1c(C(=O)NCCNS(=O)(=O)c2cccs2)cc2ccccc21	x	x	x	x	n	x
CCC1CCCCN1C(=O)CCCOc1ccccc1 (stereo not given)	n	n	u	n	n	23.1µM
C[S+](=O)([O-])c1ccc(OCC2CN(Cc3ccccc3)C(=O)c3c(ccnc3-c3ccc(OCC(=O)O)cc3)O2)cc1 (stereo not given)	x	x	x	x	n	x
CC(C)(C)c1ccc(/C=N/NC(=O)Cc2ccc(Cl)cc2)cc1	x	x	x	x	n	x
COc1ccc(C(=O)N2CCC3(CC2)CC(O)CCO3)cc1F (stereo not given)	x	x	x	x	n	x
O=C(NCCS(=O)(=O)N1CCN(c2ccc(F)cc2)CC1)c1cc(=O)c2ccccc2o1	x	x	u	x	n	u
Cc1ccc(NC(=O)CN2C(=O)N/C(=C/c3ccc(C)o3)C2=O)cc1	n	n	n	n	35µM	n
CCOC(=O)C1=C(CC)Nc2ccccc2N=C1NC(=O)c1ccc(S(=O)(=O)N(C)C)cc1	n	u	5.8µM	n	n	7.31µM
CN(C)CCNc1ncnc2c1cnn2-c1cccc(Cl)c1	x	x	u	x	n	u
Cc1nc(C(C)C)sc1C(=O)N[C@H]1C[C@H]2CN(C)CCN2C1	x	x	x	x	n	x
COc1ccc(NC(=O)C(C2CC2)n2c(=O)c(-c3ccco3)nc3ccccc32)cc1 (stereo not given)	n	n	u	n	u	u
COC(=O)C(NC(=O)CCc1c(C)nc2c(c(C)nn2-c2ccccc2)c1C)C(C)C (stereo not given)	n	n	16µM	n	n	16µM
Cc1ccc(CNC(=O)C2CCN(S(=O)(=O)N3CCC(C)CC3)CC2)cc1	n	n	u	n	n	n
Fc1ccc2nc(N3CCCC3)sc2c1	n	n	n	n	n	n
Cc1cccc(NC(=O)c2cc3n(n2)CC(c2ccc(Cl)cc2)OC3)c1 (stereo not given)	x	x	x	x	n	x
O=C(Nc1ccccc1N1CCCCC1)c1cccs1	n	n	u	n	n	n
CC[n+]1c(/C=C2\C=C(C)CC(C)(C)C2)sc2ccccc21	-59.9	u	2.31µM	u	u	0.651µM
CC(C)(C)c1nc(CN2CCCCC2)cc(CN2CCCCC2)c1O	n	n	u	n	n	18µM
COc1ccccc1Cc1c(C(C)(C)C)nc2ccc(C)cn12	n	u	9.2µM	u	u	0.65µM
C=C(C)Cn1c(SCc2ccc3ccccc3c2)nc2c1c(=O)[nH]c(=O)n2C	x	x	x	x	n	x
COc1ccc(CNC(=O)COc2ccc3ccc(=O)oc3c2)cc1	x	x	x	x	n	x
Cc1ccc(Nc2c(-c3c[nH]c4ccccc34)nc3cc(C)ccn23)cc1	x	x	23µM	x	u	23µM
SMILES	IL-1B inflam inh	HT1080 IDH1KD tx	TDP1 cell noCPT	HT1080NT lethal	12-LOX inh	TDP1 cell CPT
CC(C)(C)NC(=O)C(c1ccncc1)N(C(=O)Cn1nnc(-c2ccc(F)cc2)n1)c1ccc(F)cc1 (stereo not given)	n	n	n	n	n	n
COc1ccc(/C=C/C(=O)C2CC2)cc1COc1cccc(C)c1C	-62.3	u	23.1µM	u	u	u
CN(C1CCCCC1)S(=O)(=O)c1ccc(=S)[nH]c1	n	n	u	n	40µM	u
Cc1ccc(CN2CCSc3ccc(C(=O)Nc4ccc(C)cc4)cc32)cc1	x	x	16µM	x	u	16µM
O=C(c1ccc(Cl)c(Cl)c1)N1CCC(=O)N([C@H](COCc2cccc(C(F)(F)F)c2)Cc2ccccc2)CC1	n	u	u	u	u	u
COc1ccc([C@H]2C[C@@H](n3cc(C4CC4)nn3)[C@H](O)CN2CC2CCCCC2)cc1	-54.9	u	20.6µM	u	n	u
Cc1ccccc1Nc1nc(N)nc(CSc2nnc(C3CC3)n2C)n1	x	x	x	x	n	x
O=C(/C=C/c1ccc(Cl)cc1)N(c1ccccn1)C1CCCCC1	-57.2	n	20.6µM	n	n	u
Fc1ccc(-c2nc3cc(Cl)ccc3o2)cc1	x	x	x	x	n	x
O=C(CSCc1cnn(-c2ccccc2)c1-n1cccc1)Nc1ccc(F)cc1F	x	x	18.4µM	x	n	u
O=C(NCCN1CCOCC1)c1ccc2c(c1)N(Cc1ccc(F)cc1)C(=O)c1ccccc1S2(=O)=O	n	n	n	n	n	n
COc1ccccc1N1CCN(C(=O)C[C@@H]2CCNC[C@@H]2Cc2cc(CN3CCOCC3)on2)CC1	x	x	x	x	n	x
COc1ccc(C(O)c2nc3ccccc3n2C)cc1OC (stereo not given)	n	n	12µM	u	n	9.2µM
CCCCCCCCCCCC(=O)N/N=C/C(CC)CCCC (stereo not given)	x	x	x	x	n	x
C=C[C@@H]1c2cccc(C)c2N(S(=O)(=O)c2ccc(C)cc2)[C@H](c2ccccc2)C1(C#N)S(=O)(=O)c1ccccc1 (stereo not given in full)	n	n	21µM	n	u	u
CCO[C@H]1CN(C(=O)CCCc2nc(-c3ccccc3OC)no2)C[C@@H]1O	x	x	x	x	n	x
Cc1cccc(C(=O)Oc2cccc(OC(=O)c3cccc(C)c3)c2C)c1	x	x	x	x	n	x
Cc1cc(=O)c(C(=O)Nc2cccc(C(=O)NC3CC3)c2)nn1-c1ccccc1Cl	-54	n	n	n	n	n
O=C(Cc1ccc([N+](=O)[O-])cc1)Oc1ccccc1	n	n	n	n	n	n
CCOC(=O)c1c(C)n(-c2ccccc2)c2ccc(O)cc12	n	n	u	n	n	n
CC(=O)c1cccc(NC(=O)c2ccc(S(=O)(=O)N3CCCCC3)cc2)c1	n	n	18µM	n	n	23µM
Cc1ccc2nc(-c3ccc(C)c(NC(=O)c4cc([N+](=O)[O-])ccc4N4CCOCC4)c3)oc2c1	x	x	x	x	n	x
O=C(O)COc1ccc(-c2nc(-c3ccccc3)c(-c3ccccc3)[nH]2)cc1	n	u	n	u	n	n
CCOc1ccc(CC(=O)Nc2c(C(=O)c3ccc(C)cc3)oc3ccccc23)cc1OCC	x	x	18µM	x	n	u
O=C(C[C@@H]1C/C=C\C[C@H](NC(=O)OCC2c3ccccc3-c3ccccc32)C(=O)O[C@H](c2ccccc2)CNC1=O)NCCO	n	n	2.06µM	n	u	2.59µM
Cc1ccc(Cn2c(C(=O)O)c(CNC3CCCCC3)c3ccc(C)cc32)cc1	x	x	n	x	n	u
